This passage reports outcome and AC50 results from PubChem BioAssay (EPA / NIEHS).

Inconclusive results are not listed. Calls of active or inactive are those of the source. Rule for the calls, unless noted: active = hit-call score of the fitted dose curve at least 0.9, where 1 is the maximum; inconclusive = response in the unintended direction; inactive = score below 0.9.

In assay [1] the target is Cellular tumor antigen p53 (Homo sapiens) (UniProt P04637). Nature of the assay: TOX21_p53_BLA_p2_ratio: Tox21 HCT-116 p53 Agonism Beta-lactamase Assay, Ratio, Phase 2 (AID 2283592). The method, boiled down:
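Readout: blue/green (460/530 nm) FRET emission ratio after 2 h CCF4-AM loading at room temperature, excitation 405 nm. HCT116 p53 bla cells, 16 h compound exposure at 37C, 5% CO2; agonist direction fitted against DMSO baseline.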

Assay [2] shares this target. The experiment in a line: TOX21_p53_BLA_p3_ratio: Tox21 HCT-116 p53 Agonism Beta-lactamase Assay, Ratio, Phase 3 (AID 2283596). The method, boiled down: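 Cells were seeded at 4000/well, rested 5 h at 37C, then dosed with DMSO compound solutions (217-fold dilution) for 16 h. CCF4-AM substrate was loaded for 2 h at room temperature, and the 460/530 nm emission ratio was fitted for gain of signal versus DMSO.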

The nature of assay [3]: TOX21_p53_BLA_p4_viability: Viability Assessment in the Tox21 HCT-116 p53 Agonism Beta-lactamase Assay, Phase 4 (AID 2283597).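 Note: hits lower the luminescence signal meaning cytotoxicity.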 The method, boiled down: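 ATP content by CellTiter-Glo luminescence, 30 min RT, read after the beta-lactamase ratio step. Cells: HCT116, 4000/well, compound added after 5 h, exposure 16 h at 37C. Signal loss = reduced viability.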
The target in assay [4] is Cellular tumor antigen p53 (Homo sapiens) (UniProt P04637). The experiment in a line: TOX21_p53_BLA_p5_ratio: Tox21 HCT-116 p53 Agonism Beta-lactamase Assay, Ratio, Phase 5 (AID 2283599). The method, boiled down:
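HCT-116 p53-bla cells (4000/well) plated 5 h, dosed with compound (217-fold DMSO dilution) for 16 h at 37 C; CCF4-AM substrate 2 h at room temperature. Activity is the 460/530 nm emission ratio (405 nm excitation), fitted in gain-of-signal direction versus DMSO.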

Assay [5] shares this target. Nature of the assay: TOX21_p53_BLA_p4_ratio: Tox21 HCT-116 p53 Agonism Beta-lactamase Assay, Ratio, Phase 4 (AID 2283601). The procedure, abridged: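 HCT-116 p53 beta-lactamase reporter cells (4000/well) preincubated 5 h, then compound (217-fold dilution of DMSO stock) for 16 h at 37C. CCF4-AM substrate added 2 h at room temperature; 460/530 nm emission ratio fitted upward versus DMSO.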

A short description of assay [6]: TOX21_p53_BLA_p5_viability: Viability Assessment in the Tox21 HCT-116 p53 Agonism Beta-lactamase Assay, Phase 5 (AID 2283600). The procedure, abridged: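 ATP luminescence (CellTiter-Glo, 30 min, RT) served as the viability read-out, with loss of signal indicating cytotoxicity. Compounds in DMSO were pinned at a 217-fold dilution onto 4000 cells/well and incubated 16 h, 37C.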

Assay [7] is described as follows: ACEA_ER_AUC_viability: ACEA Biosciences xCELLigence Real-Time Cell Analysis on Estrogen Receptor Agonism for Viability (AID 2283782).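 Note: hit means loss of impedance signal meaning reduced cell growth or viability.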 The procedure, abridged: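 Read-out: real-time electrical impedance (RT-CES) area under curve, loss of signal taken as reduced viability, normalized to DMSO baseline. T-47D cells, charcoal-stripped serum medium, compounds up to 100 uM final, continuous exposure, 80 h.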

The nature of assay [8]: CCTE_Harrill_HTTr_Viability_MCF7: CCTE's 6-hour Cell Viability Assessment for the High-Throughput Transcriptomics (HTTr) Platform, in MCF-7 cells cultured in DMEM + 10% fetal bovine serum, Harrill Lab (AID 2284010; active = hit-call score of the fitted dose curve at least 0.9, where 1 is the maximum; inactive = score below 0.9). The procedure, abridged:
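Read-out is propidium iodide gain of signal by high-content imaging, reflecting membrane integrity loss. Measurements are taken 6 h after dosing, eight concentrations per chemical, with DMSO serving as baseline for bidirectional curve fitting.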

Assay [9] in a line: CCTE_Harrill_HTTr_Apoptosis_MCF7: CCTE's 6-hour Apoptosis Assessment for the High-Throughput Transcriptomics (HTTr) Platform, in MCF-7 cells cultured in DMEM + 10% fetal bovine serum, Harrill Lab (AID 2284011; active = hit-call score of the fitted dose curve at least 0.9, where 1 is the maximum; inactive = score below 0.9). The method, boiled down: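 Read-out: CellEvent Caspase 3/7 Green signal by high content imaging, gain-of-signal indicating apoptosis. MCF-7 cells, DMEM + 10% FBS, eight-point dilution series, 6 h exposure. Curves fitted bidirectionally relative to DMSO negative control.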

Assay [10] in a line: CCTE_Harrill_HTTr_CellCount_MCF7: CCTE's Cell Proliferation Assessment for the High-Throughput Transcriptomics (HTTr) Platform, Harrill Lab (AID 2284012).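 Note: cells exposed to compound for six hours; intended direction is loss of nuclei count meaning fewer cells.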 The procedure, abridged:
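Cell count served as viability reporter: loss of Hoechst-stained nuclei, counted by high content imaging, marks decreased growth or survival. Exposure was 6 h in MCF-7 cells across eight concentrations, with DMSO as baseline.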

Assay [11] deals with Thyroid hormone receptor alpha (Rattus norvegicus) + Thyroid hormone receptor beta (Rattus norvegicus) (UniProt P18113+P63059). The experiment in a line: TOX21_TR_LUC_GH3_Antagonist_Followup: Tox21 GH3 Thyroid Hormone Receptor Antagonism Luciferase Follow-Up Assay (AID 2283942). The procedure, abridged: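 Luminescence read-out (ONE-Glo, 30 min at room temperature) in GH3 reporter cells challenged with 1.0 nM T3 final. Compounds ran at 92 uM to 5nM over 15 concentrations for 24 h; DMSO served as negative control and baseline.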

In the next assay the target is THRA (gene 7067) (UniProt P10827). Nature of the assay: TOX21_TRA_COA_Antagonist_Followup_ratio: Tox21 Thyroid Hormone Receptor alpha Antagonism through Coactivator Recruitment Follow-Up Assay, Ratio (AID 2283953). The method, boiled down:
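GST-TRα LBD 2.5 nM, BSA 0.10%, + cpd; then FITC-SRC-2 peptide 200 nM + Tb-anti-GST Ab 2 nM. TR-FRET ratio 520/495 nm. Norm: DMSO = 0%, T3 = 100%.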

A short description of assay [12]: TOX21_TRB_BLA_Antagonist_Followup_viability: Viability Assessment in the Tox21 Thyroid Hormone Receptor beta Antagonism Beta-lactamase (BLA) Follow-Up Assay (AID 2283961). The method, boiled down: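 Viability read as CellTiter-Glo ATP luminescence (loss of signal = cytotoxicity) in the same plates as the TRβ-bla readout. TRβ-LBD/GAL4 UAS-bla HEK293T cells were exposed to compounds, 11 concentrations in triplicate, for 18 h at 37C/5% CO2.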

The next assay addresses THRB (gene 7068) (UniProt P10828). The experiment in a line: TOX21_TRB_COA_Antagonist_Followup_ratio: Tox21 Thyroid Hormone Receptor beta Antagonism through Coactivator Recruitment Follow-Up Assay, Ratio (AID 2283967). The procedure, abridged: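 GST-TRb LBD 5.0 nM + 0.10% BSA, compound added; fluorescein-SRC-2 peptide 200 nM, Tb-anti-GST Ab 2 nM. TR-FRET, ex 340 / em 520:495 ratio. Norm: DMSO 0%, T3 100%.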

Assay [13] deals with Retinoic acid receptor RXR-alpha (Homo sapiens) (UniProt P19793). Nature of the assay: TOX21_TR_RXR_BLA_Antagonist_Followup_ratio: Tox21 Thyroid Hormone Receptor beta Retinoid X Receptor alpha (RXRa) Antagonism Beta-lactamase (BLA) Follow-Up Assay, Ratio (AID 2283972). The method, boiled down:
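Beta-lactamase reporter readout as cleaved/uncleaved substrate ratio (460:530 nm) after 2 h substrate loading at room temperature. GAL4-RXRa bla HEK293T cells were exposed 16 h at 37C to 11-point compound series; loss of signal scored against DMSO baseline.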

The nature of assay [14]: TOX21_TR_RXR_BLA_Antagonist_Followup_viability: Viability Assessment in the Tox21 Thyroid Hormone Receptor beta Retinoid X Receptor alpha (RXRa) Antagonism Beta-lactamase (BLA) Follow-Up Assay (AID 2283979). The procedure, abridged: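 RXRa-bla HEK293T cells (2,500/well, phenol red-free DMEM, 2% charcoal-stripped FBS) were attached 5 h, then exposed to compounds at 11 concentrations in triplicate for 16 h at 37C. Viability measured by CellTiter-Glo ATP luminescence, bidirectional fitting versus DMSO.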

Cellular tumor antigen p53 (Homo sapiens), sequence (P04637 whole entry, looked up): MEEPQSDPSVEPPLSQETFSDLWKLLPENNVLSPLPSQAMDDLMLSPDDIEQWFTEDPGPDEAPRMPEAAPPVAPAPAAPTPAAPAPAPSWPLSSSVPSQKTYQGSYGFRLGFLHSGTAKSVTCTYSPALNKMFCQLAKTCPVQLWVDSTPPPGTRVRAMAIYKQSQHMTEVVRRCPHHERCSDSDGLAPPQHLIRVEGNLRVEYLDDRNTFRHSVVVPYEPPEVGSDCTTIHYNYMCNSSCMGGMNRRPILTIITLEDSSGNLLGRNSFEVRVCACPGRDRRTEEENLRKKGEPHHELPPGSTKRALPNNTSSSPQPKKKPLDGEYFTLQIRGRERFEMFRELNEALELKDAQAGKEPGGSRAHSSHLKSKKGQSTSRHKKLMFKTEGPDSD
THRB (gene 7068), sequence (P10828 whole entry, looked up, the tested form may be a part): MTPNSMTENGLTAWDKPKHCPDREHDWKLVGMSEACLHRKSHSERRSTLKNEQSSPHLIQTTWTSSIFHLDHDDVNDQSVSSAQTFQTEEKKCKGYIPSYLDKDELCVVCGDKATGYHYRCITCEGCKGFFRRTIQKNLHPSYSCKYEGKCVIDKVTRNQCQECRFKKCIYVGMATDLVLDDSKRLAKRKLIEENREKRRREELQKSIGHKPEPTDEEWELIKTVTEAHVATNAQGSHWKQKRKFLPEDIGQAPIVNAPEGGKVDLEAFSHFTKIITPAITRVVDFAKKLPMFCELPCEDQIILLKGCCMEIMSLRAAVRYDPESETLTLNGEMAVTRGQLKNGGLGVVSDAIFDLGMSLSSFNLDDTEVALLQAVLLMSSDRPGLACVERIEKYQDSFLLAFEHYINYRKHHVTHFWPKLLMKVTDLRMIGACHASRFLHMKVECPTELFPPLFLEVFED
Retinoic acid receptor RXR-alpha (Homo sapiens), sequence (P19793 whole entry, looked up, the tested form may be a part): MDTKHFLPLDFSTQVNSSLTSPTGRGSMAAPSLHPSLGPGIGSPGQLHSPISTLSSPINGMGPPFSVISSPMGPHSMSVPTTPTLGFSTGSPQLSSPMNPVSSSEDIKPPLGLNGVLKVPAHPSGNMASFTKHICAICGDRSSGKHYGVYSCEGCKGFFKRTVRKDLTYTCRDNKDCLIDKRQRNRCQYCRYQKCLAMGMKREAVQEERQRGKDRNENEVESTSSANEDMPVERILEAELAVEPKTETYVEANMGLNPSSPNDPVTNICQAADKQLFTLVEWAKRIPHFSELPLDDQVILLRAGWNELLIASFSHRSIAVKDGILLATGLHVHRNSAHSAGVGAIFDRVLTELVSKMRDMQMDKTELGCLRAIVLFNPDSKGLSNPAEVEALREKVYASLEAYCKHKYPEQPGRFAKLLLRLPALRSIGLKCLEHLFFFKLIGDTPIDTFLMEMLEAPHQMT
THRA (gene 7067), sequence (P10827 whole entry, looked up, the tested form may be a part): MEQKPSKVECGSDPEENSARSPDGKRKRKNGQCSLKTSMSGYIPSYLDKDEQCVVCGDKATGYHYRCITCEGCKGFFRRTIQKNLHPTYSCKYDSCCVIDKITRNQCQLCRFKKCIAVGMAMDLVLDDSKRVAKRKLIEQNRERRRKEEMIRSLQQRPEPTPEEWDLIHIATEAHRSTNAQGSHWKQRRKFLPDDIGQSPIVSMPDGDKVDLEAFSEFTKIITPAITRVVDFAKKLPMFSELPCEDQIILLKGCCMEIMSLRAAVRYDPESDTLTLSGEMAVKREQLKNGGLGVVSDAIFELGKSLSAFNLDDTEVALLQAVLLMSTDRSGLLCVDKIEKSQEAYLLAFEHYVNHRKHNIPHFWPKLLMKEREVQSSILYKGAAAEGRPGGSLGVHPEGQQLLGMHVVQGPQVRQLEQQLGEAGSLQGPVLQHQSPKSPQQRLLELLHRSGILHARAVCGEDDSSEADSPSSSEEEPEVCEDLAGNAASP

As to `CC=C(Cl)Cl`, the result in assay [1], in [2], in assay [3], in assay [4] and in [5] was inactive.

In the case of `O=C1c2ccccc2C(=O)c2c1ccc(O)c2O`, the outcome in [1], in [2], in assay [3], in assay [4], in assay [6] and in [5] was inactive.

Take `OCc1c2ccccc2cc2ccccc12`: the result in [1], in assay [2], in assay [3], in [4] and in [5] was inactive.

For the molecule `C[Si](Cl)(c1ccccc1)c1ccccc1`, the result in assay [1], in [2], in assay [3], in assay [4] and in assay [5] was inactive.

On to `C=CCOC(=O)CCCCCCCC`, for which the outcome in [1], in assay [2], in assay [3], in [4], in assay [6] and in assay [5] was inactive.

As for `CC(=O)Nc1cccc(N)c1`, the figures for the AC50 in [1] and in assay [5] were 84.4 µM (active) and 79.2 µM (active), respectively. Also, the result in assay [2], in [3] and in [4] was inactive.

On to `CC1(C)OC(=O)NC1=O`, for which the outcome in assay [1], in assay [2], in [3], in assay [4], in assay [6] and in [5] was inactive.

As for `CC(C)COC(=O)OCN1C(=O)CN(CCN2CC(=O)N(COC(=O)OCC(C)C)C(=O)C2)CC1=O`, the AC50 in assay [1] was 4.1 µM (active); in [2], 4.07 µM (active); in assay [4] it was 7.4 µM (active); in assay [5], 3.05 µM (active). Moreover, in assay [3], the outcome was inactive.

For `CC(Cc1cccc(C(F)(F)F)c1)NCCOC(=O)c1ccccc1` (stereo not drawn), the outcome in assay [1], in assay [2], in [3], in [4], in assay [6] and in [5] was inactive.

Consider `CC(=O)O[C@H]1CC[C@@]2(C)C(=CC[C@@H]3[C@@H]2CC[C@]2(C)C(c4cccnc4)=CC[C@@H]32)C1`, for which the outcome in [1], in [2], in assay [3], in [4] and in [5] was inactive.

For `CN1CCCN(C(c2ccccc2)c2ccc(Cl)cc2)CC1` (stereo not drawn), the outcome in assay [1], in assay [2], in [4], in assay [6] and in assay [5] was inactive. Besides, in [3], the AC50 was 34.8 µM (active).

With `CC(=O)Oc1cc(C(F)(F)F)ccc1C(=O)O`, the result in assay [1], in assay [2], in assay [3], in [4], in assay [6] and in assay [5] was inactive.

`CN(C)CCC=C1c2ccccc2C=Cc2ccccc21`: the result in assay [1], in assay [2], in [3], in [4] and in assay [5] was inactive.

As to `COc1ccc(/C=C/c2cc(OC)cc(=O)o2)cc1`, the outcome in assay [1], in [2], in assay [3], in assay [4] and in [5] was inactive.

As to `CN(C)c1ccc(SC#N)cc1`, the outcome in assay [1], in [2], in assay [3], in assay [4] and in assay [5] was inactive.

Consider `Cc1ccccc1N=O`, for which the result in assay [1], in assay [2], in assay [3], in [4] and in [5] was inactive.

Take `Cc1c[nH]c2ccccc12`: the result in assay [1], in assay [2], in assay [3], in assay [4], in assay [6] and in assay [5] was inactive.

Regarding `Nc1nc2c(ncn2COC(CO)CO)c(=O)[nH]1`, the result in assay [1], in assay [2], in assay [3], in [4], in assay [6] and in assay [5] was inactive.

Take `CN1CCC[C@@H]1CCO[C@](C)(c1ccccc1)c1ccc(Cl)cc1`: the result in assay [1], in [2], in assay [3], in assay [4], in assay [6] and in assay [5] was inactive.

Consider `Cc1ccc(N(CC2=NCCN2)c2cccc(O)c2)cc1`, for which the AC50 in [1] is 31 µM (active); in assay [5], 30.4 µM (active). The outcome in assay [2], in assay [3] and in assay [4] was inactive.

As for `O=C(O)CCc1ccccc1`, the outcome in assay [1], in assay [2], in assay [3], in [4], in [6] and in [5] was inactive. The outcome in [7], in assay [8], in [9] and in assay [10] was inactive.

In the case of `O=C(c1ccc2c(c1)C(=O)OC2=O)c1ccc2c(c1)C(=O)OC2=O`, the result in [1], in [2], in assay [3], in [4] and in assay [5] was inactive.

Take `NS(=O)(=O)c1ccc(Cl)c(S(N)(=O)=O)c1`: the result in assay [1], in assay [2], in assay [3], in assay [4] and in assay [5] was inactive.

On to `COc1cc(C(=O)NC2CCCNC2)cc(OC)c1OC` (stereo not drawn), for which the outcome (in assay [11]; with THRA (gene 7067); in [12]; in the assay with THRB (gene 7068); in assay [13]; in [14]) was inactive.

For the molecule `CC1=NN(c2ccc(C(=O)O)cc2)C(=O)C1`, the outcome in assay [1], in [2], in assay [4] and in assay [5] was inactive.

As for `CC(C)(C)C(=O)OCC(=O)[C@H]1CC[C@H]2[C@@H]3CCC4=CC(=O)CC[C@]4(C)[C@H]3CC[C@]12C`, the outcome in assay [1], in assay [2], in [4], in assay [6] and in assay [5] was inactive.

As to `NC1CCN(c2nc3c(cc2F)c(=O)c(C(=O)O)cn3-c2ccc(F)cc2F)C1` (stereo not drawn), the result in assay [1], in [2], in assay [4] and in [5] was inactive.

One may read the AC50 as the concentration at which the activity in the assay is half-maximal.
